The text below walks through data of paper PMC12820563, “FoxP3 forms a head-to-head dimer in vivo and stabilizes its multimerization on adjacent microsatellites”.

In all, about 16,000 sequences were measured (“rpm ratio (pull-down/input)”: median about 0.94, highest 2% from about 1.7 on). Only a selection was taken, and the highest values are over-represented in it overall.

The target in this experiment is T1, MBP-FoxP1dN (Mus musculus, UniProt P58462 326-579).
T1 sequence: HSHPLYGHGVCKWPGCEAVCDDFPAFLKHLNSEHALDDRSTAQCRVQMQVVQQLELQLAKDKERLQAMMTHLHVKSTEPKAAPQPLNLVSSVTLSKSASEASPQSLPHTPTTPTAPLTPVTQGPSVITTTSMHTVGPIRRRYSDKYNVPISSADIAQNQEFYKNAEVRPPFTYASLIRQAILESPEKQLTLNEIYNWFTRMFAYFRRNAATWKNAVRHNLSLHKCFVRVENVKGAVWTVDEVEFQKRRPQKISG
Description: PD-seq (MBP pull-down with sequencing); 20 mM Tris-HCl pH 7.5, 100 mM NaCl, 1.5 mM MgCl2, 0.4 uM protein, 0.1 uM dsDNA library, 30 min, room temperature, amylose pull-down; high values mean tight binding. The settings on record: protein: recombinant; tags: His6-MBP; chain copies: 2; dsDNA, one strand shown. The method in brief: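 The N-terminus-lacking fragment of mouse FoxP3 or FoxP1 carried a His6-MBP tag and was expressed in E. coli. At 0.4 µM it was incubated with 0.1 µM Klenow-filled degenerate double-stranded DNA library for 30 min at room temperature in Tris pH 7.5 buffer with NaCl and MgCl2, and complexes were caught on amylose resin, washed three times, released with proteinase K, PCR-barcoded and Illumina-sequenced. Binding is reads-per-million enrichment of pull-down over input with replicates pooled.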
Regarding “GATGATTGTTCTCCCAGCTGATGAATTCTCATATTCGAGTAAACAAATTTTCCTAATCTTTCTGTTCAAGCGCCATCTAC”, the binding signal is 0.94 RPM ratio (pull-down/input).
On to “GATGATTGTTCTCCCAGCTGATGAATTGATTTATTCGAGTAAACAAATTTTCCTAATCTTTCTGTTCAAGCGCCATCTAC”, for which the binding signal was 1.27 RPM ratio (pull-down/input).
On to “GATGATTGTTCTCCCAGCTGATGAATTGTCACCCTCGAGTAAACAAATTTTCCTAATCTTTCTGTTCAAGCGCCATCTAC”, for which the binding signal was 1 RPM ratio (pull-down/input).
As for “GATGATTGTTCTCCCAGCTGATGAATTGGTTATTTCGAGTAAACAAATTTTCCTAATCTTTCTGTTCAAGCGCCATCTAC”, the binding signal was 1.13 RPM ratio (pull-down/input).
In the case of “GATGATTGTTCTCCCAGCTGATGAATTCCTCAAGTCGAGTAAACAAATTTTCCTAATCTTTCTGTTCAAGCGCCATCTAC”, the binding signal was 0.819 RPM ratio (pull-down/input).
For the sequence “GATGATTGTTCTCCCAGCTGATGAATTCCGTGTTTCGAGTAAACAAATTTTCCTAATCTTTCTGTTCAAGCGCCATCTAC”, the binding signal was 0.891 RPM ratio (pull-down/input).
As to “GATGATTGTTCTCCCAGCTGATGAATTTAGGCTATCGAGTAAACAAATTTTCCTAATCTTTCTGTTCAAGCGCCATCTAC”, the binding signal is 0.955 RPM ratio (pull-down/input).
Then “GATGATTGTTCTCCCAGCTGATGAATTAGTATTATCGAGTAAACAAATTTTCCTAATCTTTCTGTTCAAGCGCCATCTAC”, with 1.75 RPM ratio (pull-down/input); and “GATGATTGTTCTCCCAGCTGATGAATTATTTCAATCGAGTAAACAAATTTTCCTAATCTTTCTGTTCAAGCGCCATCTAC”, with 1.11 RPM ratio (pull-down/input).
Regarding “GATGATTGTTCTCCCAGCTGATGAATTTTTGTTATCGAGTAAACAAATTTTCCTAATCTTTCTGTTCAAGCGCCATCTAC”, the binding signal was 2.35 RPM ratio (pull-down/input).
For the sequence “GATGATTGTTCTCCCAGCTGATGAATTTTCACATTCGAGTAAACAAATTTTCCTAATCTTTCTGTTCAAGCGCCATCTAC”, the binding signal was 0.987 RPM ratio (pull-down/input).
For the sequence “GATGATTGTTCTCCCAGCTGATGAATTAACATCATCGAGTAAACAAATTTTCCTAATCTTTCTGTTCAAGCGCCATCTAC”, the binding signal was 1.31 RPM ratio (pull-down/input).
Regarding “GATGATTGTTCTCCCAGCTGATGAATTTTTGGTTTCGAGTAAACAAATTTTCCTAATCTTTCTGTTCAAGCGCCATCTAC”, the binding signal was 0.984 RPM ratio (pull-down/input).
Consider “GATGATTGTTCTCCCAGCTGATGAATTAACAACATCGAGTAAACAAATTTTCCTAATCTTTCTGTTCAAGCGCCATCTAC”, for which the binding signal was 2.17 RPM ratio (pull-down/input).
Regarding “GATGATTGTTCTCCCAGCTGATGAATTCTCTTTATCGAGTAAACAAATTTTCCTAATCTTTCTGTTCAAGCGCCATCTAC”, the binding signal was 0.967 RPM ratio (pull-down/input).
Consider “GATGATTGTTCTCCCAGCTGATGAATTGTCACGGTCGAGTAAACAAATTTTCCTAATCTTTCTGTTCAAGCGCCATCTAC”, for which the binding signal is 0.924 RPM ratio (pull-down/input).
Then “GATGATTGTTCTCCCAGCTGATGAATTTCTAGTTTCGAGTAAACAAATTTTCCTAATCTTTCTGTTCAAGCGCCATCTAC”, with 0.858 RPM ratio (pull-down/input); and “GATGATTGTTCTCCCAGCTGATGAATTGCTCGAGTCGAGTAAACAAATTTTCCTAATCTTTCTGTTCAAGCGCCATCTAC”, with 0.899 RPM ratio (pull-down/input); and “GATGATTGTTCTCCCAGCTGATGAATTCGGGTAGTCGAGTAAACAAATTTTCCTAATCTTTCTGTTCAAGCGCCATCTAC”, with 0.855 RPM ratio (pull-down/input).
Then “GATGATTGTTCTCCCAGCTGATGAATTAATGCCGTCGAGTAAACAAATTTTCCTAATCTTTCTGTTCAAGCGCCATCTAC”, with 1.11 RPM ratio (pull-down/input); and “GATGATTGTTCTCCCAGCTGATGAATTTCAACATTCGAGTAAACAAATTTTCCTAATCTTTCTGTTCAAGCGCCATCTAC”, with 0.964 RPM ratio (pull-down/input).
On to “GATGATTGTTCTCCCAGCTGATGAATTGTGTTAATCGAGTAAACAAATTTTCCTAATCTTTCTGTTCAAGCGCCATCTAC”, for which the binding signal was 1.27 RPM ratio (pull-down/input).
Turning to “GATGATTGTTCTCCCAGCTGATGAATTAGTCCTCTCGAGTAAACAAATTTTCCTAATCTTTCTGTTCAAGCGCCATCTAC”, the binding signal is 0.936 RPM ratio (pull-down/input).
For the sequence “GATGATTGTTCTCCCAGCTGATGAATTTATTTTTTCGAGTAAACAAATTTTCCTAATCTTTCTGTTCAAGCGCCATCTAC”, the binding signal is 1.41 RPM ratio (pull-down/input).
“GATGATTGTTCTCCCAGCTGATGAATTCTCTCCCTCGAGTAAACAAATTTTCCTAATCTTTCTGTTCAAGCGCCATCTAC”: the binding signal was 0.835 RPM ratio (pull-down/input).
On to “GATGATTGTTCTCCCAGCTGATGAATTTGGTGTTTCGAGTAAACAAATTTTCCTAATCTTTCTGTTCAAGCGCCATCTAC”, for which the binding signal was 1.12 RPM ratio (pull-down/input).
With “GATGATTGTTCTCCCAGCTGATGAATTTTACGGATCGAGTAAACAAATTTTCCTAATCTTTCTGTTCAAGCGCCATCTAC”, the binding signal is 0.879 RPM ratio (pull-down/input).
Turning to “GATGATTGTTCTCCCAGCTGATGAATTCTCTTTGTCGAGTAAACAAATTTTCCTAATCTTTCTGTTCAAGCGCCATCTAC”, the binding signal was 0.834 RPM ratio (pull-down/input).
Regarding “GATGATTGTTCTCCCAGCTGATGAATTACACAGTTCGAGTAAACAAATTTTCCTAATCTTTCTGTTCAAGCGCCATCTAC”, the binding signal is 1.18 RPM ratio (pull-down/input).
Then “GATGATTGTTCTCCCAGCTGATGAATTTTTTGTATCGAGTAAACAAATTTTCCTAATCTTTCTGTTCAAGCGCCATCTAC”, with 1.26 RPM ratio (pull-down/input).
In the case of “GATGATTGTTCTCCCAGCTGATGAATTCATGTTTTCGAGTAAACAAATTTTCCTAATCTTTCTGTTCAAGCGCCATCTAC”, the binding signal is 2.2 RPM ratio (pull-down/input).
Then “GATGATTGTTCTCCCAGCTGATGAATTCTATTTGTCGAGTAAACAAATTTTCCTAATCTTTCTGTTCAAGCGCCATCTAC”, with 2.3 RPM ratio (pull-down/input); and “GATGATTGTTCTCCCAGCTGATGAATTATTTCTATCGAGTAAACAAATTTTCCTAATCTTTCTGTTCAAGCGCCATCTAC”, with 1.13 RPM ratio (pull-down/input); and “GATGATTGTTCTCCCAGCTGATGAATTGTAAATATCGAGTAAACAAATTTTCCTAATCTTTCTGTTCAAGCGCCATCTAC”, with 2.72 RPM ratio (pull-down/input).
As for “GATGATTGTTCTCCCAGCTGATGAATTCAGTCGTTCGAGTAAACAAATTTTCCTAATCTTTCTGTTCAAGCGCCATCTAC”, the binding signal is 0.873 RPM ratio (pull-down/input).
The same measure for “GATGATTGTTCTCCCAGCTGATGAATTCAAGCTCTCGAGTAAACAAATTTTCCTAATCTTTCTGTTCAAGCGCCATCTAC”: 0.854 RPM ratio (pull-down/input); for “GATGATTGTTCTCCCAGCTGATGAATTAGCTTACTCGAGTAAACAAATTTTCCTAATCTTTCTGTTCAAGCGCCATCTAC”: 0.938 RPM ratio (pull-down/input).
With “GATGATTGTTCTCCCAGCTGATGAATTCTTGTTGTCGAGTAAACAAATTTTCCTAATCTTTCTGTTCAAGCGCCATCTAC”, the binding signal was 2.6 RPM ratio (pull-down/input).
With “GATGATTGTTCTCCCAGCTGATGAATTAAATATGTCGAGTAAACAAATTTTCCTAATCTTTCTGTTCAAGCGCCATCTAC”, the binding signal was 1.07 RPM ratio (pull-down/input).
Consider “GATGATTGTTCTCCCAGCTGATGAATTCCCTCGGTCGAGTAAACAAATTTTCCTAATCTTTCTGTTCAAGCGCCATCTAC”, for which the binding signal is 0.759 RPM ratio (pull-down/input).
